# Screening data as filed in PubChem.
# ELG1 genotoxic = qHTS screen for small molecules that induce genotoxicity in human embryonic kidney (HEK293T) cells expressing luciferase-tagged ELG1; AID 504466, 2011; hit rate 1.3% among 330,000; Potency, µM (series often up to 46 µM), without a hit: top-dose activity change, positive = activation, actives largely listed as activators; HEK293T ELG1-luciferase reporter, luminescence, 16 h; note: % of control where 0% means no effect; nearly all actives have a fitted effect of over 60% in size
#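 Genotoxic stress is detected as increased luminescence from luciferase-tagged ELG1 in HEK293T cells, measured with ONE-Glo after a 16 hr treatment at 37 °C.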
# NPC1 promoter act = qHTS Assay for NPC1 Promoter Activators; Huh7 NPC1 promoter luciferase reporter, 24 h; Potency, µM (titrated, usually from 9.22 µM), inactives show at the highest dose activation, usual class: activators; hit rate 2.4% among 320,000; note: % of control where 0% means no effect; nearly all actives have a fitted effect of over 60% in size
#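 Compounds in DMSO were transferred onto Huh7 NPC1-luciferase reporter cells pre-incubated 2 h; after 24 h at 37 °C, Amplite reagent was dispensed and luminescence recorded 10 min later.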
# SMN2 splice enh = qHTS Assay for Enhancers of SMN2 Splice Variant Expression; HEK293 SMN2-luciferase splicing reporter, luminescence, 30-36 h; Potency, µM (highest dose often 46.1 µM), for inactives: at the top dose activity change, positive = activation, most hits filed as activators; hit rate 2.8% among 210,000; note: % of control where 0% means no effect; nearly all actives have a fitted effect of over 55% in size
#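 HEK293 cells carry an SMN2 […]–luciferase reporter in which exon 7 inclusion puts luciferase in frame. Cells were plated 10-12 h before compound addition, then incubated 30-36 h at 37C. ONE-Glo luminescence was read; sodium butyrate at 4.5 mM final served as control.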
# Rab9 prom act = qHTS Assay for Rab9 Promoter Activators; Potency, µM (titrated, usually from 9.22 µM), without a hit: at the top dose activation, negative = inhibition, actives largely listed as activators; AID 485297, 2010; hit rate 2.8% among 320,000; Huh7 Rab9 promoter-luciferase reporter, luminescence, 24 h; note: % of control where 0% means no effect; nearly all actives have a fitted effect of over 60% in size
#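 Huh7 reporter line, Rab9 promoter upstream of luciferase. Compound exposure 24 h at 37 °C in reduced-serum medium with 10% FBS. Read-out: luminescence.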
# FLuc modulator = qHTS profiling assay for firefly luciferase inhibitor/activator using purifed enzyme and Km concentrations of substrates (counterscreen for miR-21 project). AID 588342, 2011. purified FLuc, Km substrates, luminescence inhibition. hit rate 6.9% among 360,000. Potency, µM (series often up to 57.5 µM), for inactives: at the highest dose activity change, negative = inhibition, actives largely listed as inhibitors;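 note: plate controls were vehicle for no effect and reference inhibitor for full effect; nearly all actives have a fitted effect of over 55% in size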
# Target sequence (P08659 whole entry, looked up): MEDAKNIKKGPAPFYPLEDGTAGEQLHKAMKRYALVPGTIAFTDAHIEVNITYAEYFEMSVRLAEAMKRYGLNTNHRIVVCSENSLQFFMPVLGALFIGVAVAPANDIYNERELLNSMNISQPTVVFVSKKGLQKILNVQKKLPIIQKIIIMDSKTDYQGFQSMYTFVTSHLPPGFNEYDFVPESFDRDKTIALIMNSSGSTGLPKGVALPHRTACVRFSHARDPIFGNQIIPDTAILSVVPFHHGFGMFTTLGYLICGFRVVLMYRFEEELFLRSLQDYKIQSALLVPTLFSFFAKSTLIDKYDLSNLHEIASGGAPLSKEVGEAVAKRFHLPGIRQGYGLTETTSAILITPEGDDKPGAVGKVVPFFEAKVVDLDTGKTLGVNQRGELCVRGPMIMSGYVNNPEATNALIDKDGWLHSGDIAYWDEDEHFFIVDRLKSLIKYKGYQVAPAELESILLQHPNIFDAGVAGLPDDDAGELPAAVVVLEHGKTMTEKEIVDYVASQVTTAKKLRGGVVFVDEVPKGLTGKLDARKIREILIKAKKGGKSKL
#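 Biochemical qHTS of compounds, final roughly 60 µM downward over six points, against 10 nM purified firefly luciferase using Km concentrations of substrates (10 uM D-luciferin, 10 uM ATP) in Tris acetate pH 7.5 buffer; luminescence output.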
# Numbers without * were called inactive; ? = inconclusive; / = not tested or not shown; ! = not confirmed by another sample; [ ] = dose if it differs, or a comment. In the library only some 7.4% were active in any assay of this set; here they are far more common. Calls come from the whole dose curve; as a rule, active = well fitted curve in the direction sought with a large enough effect; inconclusive = small, poorly fitted or top-dose-only effect, or another doubt; inactive = no such curve, though single readings can be large; an effect the other way counts as inactive or inconclusive. Potency is the fitted concentration of half-maximal effect.
SMILES,ELG1 genotoxic,NPC1 promoter act,SMN2 splice enh,Rab9 prom act,FLuc modulator
CS(=O)(=O)c1ccc2nc(NC(=O)c3ccc(Cl)cc3)sc2c1,0%,3%,/,24%,?
O=C(Nc1ccc2oc(=O)c(C(=O)O)cc2c1)Oc1ccccc1,/,/,-14%[9.22 µM],/,/
CCc1ccc(OC(=O)c2ccn(CC)n2)cc1,3%,0%,3%,3%,15µM*
CCn1c(SCC(=O)N/N=C/C(C)=C/c2ccco2)nnc1-c1ccccc1,-2%,-2%,-11%,2%,15µM*
COc1ccc(-c2[nH]c(-c3ccc(O)cc3)nc2-c2ccccc2)cc1,/,/,-26%,/,?
CCOc1cc(CNc2ccc(CNc3ncn[nH]3)cc2)ccc1OCc1ccccc1,1%,-2%,?,-5%,1%
Cc1ccc2nc(SCC3CCCCO3)[nH]c2c1 (stereo not given),?,0.4µM*,/,0.11µM*,1.2µM*
O=C(Nc1ccc([N+](=O)[O-])cc1Cl)c1cc(Cl)ccc1O,?,0.065µM*,25µM*!,0.1µM*,0.21µM*
COc1ccc(C(=O)CSc2ccccc2C(=O)O)cc1,19%,2.2µM*,11µM*,?,9.5µM*
O=C(Nc1ccc(N=Nc2ccccc2)cc1)c1cccc(Cl)c1,10%,5%,17%,0%,-1%
CCc1ccc2occ(CC(=O)Nc3c(C(=O)c4ccc(C)cc4)oc4ccccc34)c2c1,/,/,-6%,/,-1%
Nn1c(-c2ccccc2Cl)nnc1-c1ccccc1Cl,?,3.5µM*,?,4µM*,0.95µM*
CC(=O)c1ccc(NC(=O)Nc2cccnc2)cc1,21µM*,2.5µM*,/,?,?
Cn1cc(SCC(=O)N2CCOCC2)c2ccccc21,?,16%,22%,18%,-6%
Nc1cnn([C@@H]2O[C@H](CO)[C@@H](O)[C@H]2O)c(=O)n1,/,/,22µM*,/,/
O=C(NC(=S)Nc1ccc(CN2CCOCC2)cc1)c1ccco1,?,20%,/,?,17µM*
COc1cc(C2Nc3cccc4cccc(c34)N2)ccc1O,-2%,?,/,18%,13µM*
Cc1ccc(C(=O)Nc2ccc(F)cc2F)o1,-1%,11%,-8%,21%,-20%
O=C(Nc1ccc(-c2nc3ccc(NC(=O)c4cccs4)cc3[nH]2)cc1)c1cccs1,13µM*,-5%,10µM*,-13%,-11%
O=C1Nc2ccccc2S/C1=C\C(=O)N1CCCC1,-19%,19%,13µM*,3.5µM*,12µM*
Cc1csc2nc(-c3cccc(NC(=O)c4ccccc4F)c3)cn12,/,/,/,/,6.7µM*
Cc1ccc(/C=C/C(=O)c2ccc([N+](=O)[O-])o2)cc1,-9%,-32%,/,-38%,?
CCOc1ccc(-c2cc(NC(=O)Nc3ccc(Cl)cc3)c(C(=O)OC)s2)cc1,/,/,-1%,/,-20%
Cc1ccc(NC(=O)Cn2c(=O)n(CCc3ccccc3)c(=O)c3c4c(sc32)CCCC4)cc1C,/,/,-3%,/,2%
O=C1CC(c2ccco2)Sc2nc3ccccc3n21 (stereo not given),?,-1%,11%,-3%,12µM*
SMILES,ELG1 genotoxic,NPC1 promoter act,SMN2 splice enh,Rab9 prom act,FLuc modulator
Cc1cccc(C(=O)O/N=C2\CCS(=O)(=O)c3sccc32)c1,0%,4%,-8%,3%,3.4µM*
O=C(COc1ccc(Cl)cc1)Nc1cccc(-c2ccc(N3CCOCC3)nn2)c1,2.1µM*,3.2µM*,/,1.6µM*,1.3µM*
COc1ccc(-c2ccc(-c3nnn(CC(C)=O)n3)cc2)cc1,7%,2.5µM*,?,1.6µM*,?
CCn1cc(CN2CCC(n3nccc3NC(=O)C3CCCC3)CC2)cn1,4%,-4%,/,1%,2%
O=C(/C=C/c1ccc(F)cc1)NCCC1=CCCCC1,13%,?,?,?,15µM*
CCC1(C)Cc2ccccc2C(=S)N1 (stereo not given),-6%,-4%,3%,0%,-3%
CCOC(=O)c1c(C)n(C)c2ccc(OC)c(NC(=O)CN3CCN(C(=O)c4ccco4)CC3)c12,-3%,-2%,-12%,-5%,6%
Cc1c(/C=N\NC(=O)c2ccc([N+](=O)[O-])cc2)cnn1C,1%,1%,0%,2%,-17%
CCOc1ccc(NC(=O)Cn2c(=O)n(CCc3ccccc3)c(=O)c3c4c(sc32)CN(C(C)=O)CC4)cc1,/,/,2%,/,0%
Cc1ccc2nc(SCn3nnc4ccccc4c3=O)[nH]c2c1,?,2.5µM*,2.8µM*,1.8µM*,4.8µM*
CCN(CC)C(=O)CSc1ncnc2c(-c3cccs3)nsc12,11%,?,13%,3.2µM*,-12%[2.3 µM]
Oc1cccc(NC(=S)N=Nc2c(O)[nH]c3ccccc23)c1,?,16%,/,22%,19µM*
Cc1nn(C)cc1S(=O)(=O)Nc1ccc(C(F)(F)F)cc1,-2%,-5%,/,1%,6%
COc1ccc(N2C(=O)c3ccccc3NC23CCC(C)CC3)cc1 (stereo not given),?,2.5µM*,10µM*,2.2µM*,?
Cc1nc(-c2ccc(C(=O)Nc3cccc(F)c3)cc2)cs1,?,0.089µM*,/,?,0.27µM*
CCCc1ccc(OCc2ccc(C(=O)O)o2)c(OC)c1,?,0.45µM*,2.5µM*,0.32µM*,4.8µM*
COc1cccc(N2CCN(C(=O)c3ccc(CSc4nc5ccncc5[nH]4)cc3)CC2)c1,-2%,-5%,-55%,-10%,-1%
Cc1cc(C(=O)O)ccc1-c1ccc(CO)o1,15%,3%,1%,10%,27µM*
CCOc1ccc(NC(=O)c2ccccc2OCC(=O)c2ccc(C)cc2)cc1,18%,2%,14%,5%,5.4µM*
CCOC(=O)C1CCCN(C(=O)CCC(=O)Nc2ccc3nc(N4CCOCC4)cc(C)c3c2)C1 (stereo not given),?,?,/,?,17µM*
CCSc1nnc(NC(=O)c2ccc3ccccc3n2)s1,?,?,14µM*,?,12µM*
O=C(Nc1ccc2nc(SCC(=O)N3CCOCC3)sc2c1)c1ccccc1Cl,/,/,/,/,21µM*
COc1ccc(S(=O)(=O)Nc2ccc(-c3ccc(N4CCCC4)nn3)cc2)cc1C,2%,1%,/,2%,-3%
COc1ccc(-c2cc3nc[nH]c(=O)c3s2)cc1,4.1µM*,?,13µM*,2.8µM*,3.8µM*
COc1ccc(/C=C2\SC(=S)N(CCC(=O)Nc3cccc(C(=O)O)c3)C2=O)cc1,8%,18%,/,2%,5.4µM*
Cc1cc(C(=O)Nc2nc3c(s2)CCCC3)cs1,?,?,?,1µM*,0.6µM*
O=C(CC1C(=O)NCCN1C(=O)c1ccccc1)Nc1cc(Cl)ccc1Cl (stereo not given),-3%,0%,/,0%,5%
O=C(CCC(=O)c1cccs1)OCc1ccc([N+](=O)[O-])cc1,-2%,-2%,/,?,-12%
C[C@H](CO)N1C[C@H](C)[C@@H](CN(C)S(=O)(=O)c2cccs2)Oc2ccc(NS(=O)(=O)c3ccccc3)cc2C1=O,0%,/,/,/,/
